{"source": "PubChem BioAssay (Tox21)", "note": "Values joined by “and” are separate entries in the source; they are usually repeats but may differ in a detail not shown here. Equal entries are not always repeated. Inconclusive results are not listed. A number with no mark means an inactive call. Active and inactive are the calls of the source. The call rests on the fitted dose curve; in most records, active means well fitted inhibition curve with a large enough effect in the signal ratio in the repeat runs (not every such curve was filed as active); inconclusive means weak or mixed curves, or effect the other way; inactive means no such curve, though single readings can be large or run the other way; the % refers to the signal ratio. Starred links: 1 amine or outer side, 2 acyl side, 3 side chain; linkers in the order of their positions; H or OH if unused. Positions of bridges follow the written chain, without caps; N, C: chain ends. Non-standard residues stand in square brackets, D forms with d. Residues, ends and D or L forms follow the SMILES beside them. Chains are numbered I, II in the order given. Actinocin(9to1) = Cc1c2oc3c(C)ccc(C(=O)[*:1])c3nc-2c(C(=O)[*:2])c(N)c1=O; NMeV = CN[C@H](C(=O)O)C(C)C; Sar = CNCC(=O)O", "data": [{"molecular_target": "Estrogen receptor beta (Homo sapiens) (UniProt Q92731)", "sequence (Q92731 whole entry, looked up)": "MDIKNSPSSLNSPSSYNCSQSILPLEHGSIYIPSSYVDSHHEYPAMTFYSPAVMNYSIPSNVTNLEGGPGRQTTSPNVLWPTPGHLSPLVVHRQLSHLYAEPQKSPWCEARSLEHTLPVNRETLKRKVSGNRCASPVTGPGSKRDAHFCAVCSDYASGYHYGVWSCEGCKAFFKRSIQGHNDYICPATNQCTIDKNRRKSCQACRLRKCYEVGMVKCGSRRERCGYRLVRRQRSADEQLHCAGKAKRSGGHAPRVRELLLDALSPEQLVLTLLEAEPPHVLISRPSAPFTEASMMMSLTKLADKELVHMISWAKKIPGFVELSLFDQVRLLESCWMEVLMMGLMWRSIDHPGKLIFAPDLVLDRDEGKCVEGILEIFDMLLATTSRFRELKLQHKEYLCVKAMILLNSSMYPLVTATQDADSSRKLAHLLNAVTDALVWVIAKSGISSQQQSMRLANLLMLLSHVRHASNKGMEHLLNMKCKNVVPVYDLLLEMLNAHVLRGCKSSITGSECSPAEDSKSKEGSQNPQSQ", "test": "qHTS assay to identify small molecule antagonists of the estrogen receptor beta (ER-beta) signaling pathway (AID 1259378); further: potency means the concentration at half of the fitted maximal effect; on activity, negative = inhibition: on the % scale 0 is the no-effect control and ±100 the full control effect", "details": "ER-beta-UAS-bla HEK293T, beta-lactamase FRET ratio, 16 h; series mostly up to 92.4 µM; activity, negative = inhibition: at the top concentration", "from_the_text": "National Center for Advancing Translational Sciences [NCATS]\nNIH Chemical Genomics Center [NCGC]\nU.S. Environmental Protection Agency [EPA]\nNational Institutes of Environmental Health Sciences [NIEHS]\nNational Toxicology Program [NTP]\nU.S. Food and Drug Administration [FDA]\nEstrogen receptor (ER), a nuclear hormone receptor, plays an important role in development, metabolic homeostasis and reproduction. Two subtypes of ER, ER-alpha and ER-beta, have similar expression patterns with some uniqueness in both types. Endocrine disrupting chemicals (EDCs) and their interactions with steroid hormone receptors like ER causes disruption of normal endocrine function. To identify the compounds that inhibit ER signaling, an ER-beta-UAS-bla GripTite cell line (Life Technologies, Madison, WI, USA) containing a beta-lactamase reporter gene under the control of an UAS response element was used to screen Tox21 10K compound library.\nTox21 Assay Protocol Summary:\nER-beta-UAS-bla HEK293T cells were dispensed at 2,000 cells/4 uL of assay medium containing 2% charcoal stripped FBS per well into black wall/clear-bottom 1536-well plates using a Multidrop Combi (ThermoFisher Scientific, Waltham, MA) dispenser. After the assay plates were incubated at a 37C and 5% CO2 for 6 hr, 23 nL of compounds dissolved in DMSO, positive controls or DMSO only was transferred to the assay plate by a Pintool station (Kalypsys, San Diego, CA), followed by addition of 1 uL (1nM as final concentration) of 17-beta-estradiol (E2) in assay medium using a BioRAPTR FRD (Flying Reagent Dispenser, Aurora Discovery, San Diego, CA). The plates were incubated at 37C and 5% CO2 for 16 hr. Then 1 uL of LiveBLAzerTM B/G FRET substrate was added using a Flying Reagent Dispenser, the plates were incubated at room temperature for 2 hours, and fluorescence intensity was measured by an Envision plate reader (PerkinElmer, Shelton, CT).", "values": [{"smiles": "C=C(C)C1CC=C(C)C(OC(C)=O)C1", "note": "(stereo not given)", "Potency": "inactive"}, {"smiles": "CCCCCCCCCCCCc1ccccc1O", "Potency": "1.35 µM (active)"}, {"smiles": "CN1C(=O)c2ccc([N+](=O)[O-])cc2C1=O", "activity, negative = inhibition": "2.15%"}, {"smiles": "CCOc1ccccc1C(N)=O", "Potency": "inactive"}, {"smiles": "C=C(C)C(=O)O", "Potency": "inactive"}, {"smiles": "CC1COC(=O)O1", "note": "(stereo not given)", "Potency": "inactive"}, {"smiles": "CC(C)(C)NCC(O)COc1ccccc1OCC1CCCO1", "note": "(stereo not given)", "activity, negative = inhibition": "-2.33% [at 42.5 µM]"}, {"smiles": "C#CC(C)(CC)OC(=O)c1ccccc1C(=O)O", "note": "(stereo not given)", "activity, negative = inhibition": "19.4% [at 42.5 µM]"}, {"smiles": "Oc1c(Cl)cc(Cl)cc1Sc1cc(Cl)cc(Cl)c1O", "Potency": "27.8 µM (active) and 7.7 µM (active)"}, {"smiles": "O=C(O[C@@H]1Cc2c(O)cc(O)cc2O[C@@H]1c1cc(O)c(O)c(O)c1)c1cc(O)c(O)c(O)c1", "activity, negative = inhibition": "-12.4%"}, {"smiles": "OCCN1CCNCC1", "Potency": "inactive"}, {"smiles": "CCCCCC(=O)O[C@]1(C(C)=O)CC[C@H]2[C@@H]3CCC4=CC(=O)CC[C@]4(C)[C@H]3CC[C@@]21C", "Potency": "6.68 µM (active)"}, {"smiles": "Clc1ccc2c(c1)C(N1CCNCC1)=Nc1ccccc1O2", "Potency": "inactive"}, {"smiles": "C[N+]1([O-])CCOCC1", "activity, negative = inhibition": "9.46%"}, {"smiles": "N[C@@H]1CONC1=O", "activity, negative = inhibition": "-0.574% [at 42.5 µM]"}, {"smiles": "COC(c1ccccc1)(c1ccccc1)[C@H](Oc1nc(C)cc(C)n1)C(=O)O", "activity, negative = inhibition": "4.95% [at 42.5 µM]"}, {"smiles": "CC(=O)C1=C(C)[C@@H]2C[C@@]3(C1)[C@H](C)CC[C@H]3C2(C)C", "Potency": "inactive"}, {"smiles": "C/C=C/c1ccc(OCC)c(O)c1", "activity, negative = inhibition": "4.78%"}, {"smiles": "O=C(Cl)c1cccc(C(=O)Cl)c1", "Potency": "inactive"}, {"smiles": "Cc1c2oc3c(C)ccc(C(=O)N[C@@H]4C(=O)N[C@H](C(C)C)C(=O)N5CCC[C@H]5C(=O)N(C)CC(=O)N(C)[C@@H](C(C)C)C(=O)O[C@@H]4C)c3nc-2c(C(=O)N[C@@H]2C(=O)N[C@H](C(C)C)C(=O)N3CCC[C@H]3C(=O)N(C)CC(=O)N(C)[C@@H](C(C)C)C(=O)O[C@@H]2C)c(N)c1=O", "note": "(I: T[dV]P[Sar][NMeV] / II: T[dV]P[Sar][NMeV]; ester I:1-I:C, II:1-II:C; linker I:N-II:N via Actinocin(9to1))", "Potency": "0.0266 µM (active)"}, {"smiles": "Nc1ccc(O)cc1", "activity, negative = inhibition": "2.51% [at 42.5 µM]"}, {"smiles": "CCOC(=O)C(C)C(C)=O", "note": "(stereo not given)", "activity, negative = inhibition": "-1.01%"}, {"smiles": "Cc1cc(C(C)(C)C)c(O)c(C(C)(C)C)c1", "Potency": "inactive"}, {"smiles": "O=C(O)CCc1ccccc1", "activity, negative = inhibition": "-7.56%"}, {"smiles": "c1ccc2n[nH]nc2c1", "Potency": "inactive"}, {"smiles": "CCC(CO)(CO)COCC(CC)(CO)CO", "activity, negative = inhibition": "1.77%"}, {"smiles": "O=C1NCC2(CCN(CCc3ccccc3)CC2)O1", "activity, negative = inhibition": "-0.131% [at 42.5 µM]"}, {"smiles": "COC(=O)c1cccc(C(=O)OC)c1", "Potency": "inactive"}, {"smiles": "C=CC(=O)OCCCCCCCC", "activity, negative = inhibition": "17.8%"}, {"smiles": "CC(=O)N[C@@H](CS)C(=O)O", "activity, negative = inhibition": "-9.22% [at 42.5 µM]"}, {"smiles": "Cc1cccc(O)c1C", "Potency": "inactive"}, {"smiles": "NC(=Nc1ccccc1)Nc1ccccc1", "Potency": "inactive"}, {"smiles": "C=CC(=O)OCCCCCCOC(=O)C=C", "Potency": "54.5 µM (active)"}, {"smiles": "O=Cc1ccc(Cl)cc1", "activity, negative = inhibition": "10.4%"}, {"smiles": "CC(=O)OCC1=C(C(=O)O)N2C(=O)[C@@H](NC(=O)Cc3cccs3)[C@H]2SC1", "activity, negative = inhibition": "6.23% [at 42.5 µM]"}, {"smiles": "CCN(CC)CCOc1ccc(/C(=C(\\Cl)c2ccccc2)c2ccccc2)cc1", "Potency": "0.266 µM (active)"}, {"smiles": "COc1nc(C)nc(Cl)c1NC1=NCCN1", "activity, negative = inhibition": "17.1% [at 42.5 µM]"}, {"smiles": "BrC1CCC(Br)C(Br)CCC(Br)C(Br)CCC1Br", "note": "(stereo not given)", "activity, negative = inhibition": "-19.9%"}, {"smiles": "C1COC(NC(C2CC2)C2CC2)=N1", "activity, negative = inhibition": "0.155% [at 42.5 µM]"}, {"smiles": "CC(C)(C)c1ccc(O)c(C(C)(C)C)c1", "activity, negative = inhibition": "1.84%"}]}]}
